In PubChem BioAssay AID588774 (The Scripps Research Institute Molecular Screening Center, 2011) one finds anti-target count and inhibition data, which are given here for 17 molecules.

The source made the active and inactive calls.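 The calls were made as follows: active = target enzyme inhibited at least 50% at a set dose, and selective over every off-target enzyme by a set factor; inactive = weaker inhibition or too little selectivity.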

A short description of experiment [1]: pPAFAH inhibition and serine hydrolase selectivity, SAR follow-up, selectivity assay for pPAFAH inhibitor project, biochemical, gel-based, FP-Rh fluorescence, complex proteome, SAR compounds (AID 588774).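 As to inhibition: 0% = DMSO-only band intensity and 100% = blank gel background.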 The note with it: gel-based competitive ABPP, MW 30 kDa, anti-targets inhibited, at 10 µM.
A further experiment has as its system MW 30 kDa. The experiment is described as above. The following applies: gel-based competitive ABPP, at 10 µM, stronger effect = higher value.

For the molecule `Cc1cc(N2CCN(C(=O)Oc3ccc(C4CCCCC4)cc3)CC2)c2ccccc2n1`, in experiment [1], the anti-target count came to 0. In addition, the inhibition (usually how much of the control response was suppressed) in the experiment with MW 30 kDa is 0% (inactive).
For `Cc1cc(N2CCN(C(=O)Oc3ccc(-n4cccc4)cc3)CC2)c2ccccc2n1` the same measures were 0 and 0% (inactive).
Taken in the same sequence, the figures for `Cc1cc(N2CCN(C(=O)n3ncc(-c4ccc(OC(F)(F)F)cc4)n3)CC2)c2ccccc2n1` were 9 and 100% (inactive).
Taken in the same sequence, the figures for `Cc1cc(N2CCN(C(=O)Oc3ccc(-c4ccccc4)cc3)CC2)c2ccccc2n1` were 0 and 0% (inactive).
In experiment [1], `Cc1cc(N2CCN(C(=O)Oc3ccc([N+](=O)[O-])cc3)CC2)c2ccccc2n1` yielded an anti-target count of 2. In addition, the inhibition with MW 30 kDa was 0% (inactive).
`Cc1cc(N2CCN(C(=O)Oc3noc4cc(Cl)ccc34)CC2)c2ccccc2n1` showed an anti-target count in experiment [1] of 4. In the experiment on MW 30 kDa, the inhibition is 0% (inactive).
Taken in the same sequence, the figures for `O=C(N1CCOCC1)n1oc2cc(Cl)ccc2c1=O` were 6 and 78% (inactive).
For `Cc1cc(N2CCN(C(=O)Oc3ccc(C4CCCC4)cc3)CC2)c2ccccc2n1` the same measures were 0 and 0% (inactive).
For `Cc1cc(N2CCN(C(=O)Oc3ccc(-c4ccc(Br)cc4)cc3)CC2)c2ccccc2n1` the same measures were 0 and 0% (inactive).
The molecule `Cc1cc(N2CCN(C(=O)n3ncc(-c4ccc(Cl)c(Cl)c4)n3)CC2)c2ccccc2n1` displayed an anti-target count in experiment [1] of 8. In addition, in the experiment with MW 30 kDa, the inhibition was 93% (inactive).
For `Cc1cc(N2CCN(C(=O)n3ncc(-c4ccccc4)n3)CC2)c2ccccc2n1`, the anti-target count in experiment [1] came to 9. In addition, in the experiment with MW 30 kDa, the inhibition is 88% (inactive).
For `Cc1cc(N2CCN(C(=O)n3oc4cc(Cl)ccc4c3=O)CC2)c2ccccc2n1` the same measures were 3 and 39% (inactive).
Turning to `Cc1cc(N2CCN(C(=O)Oc3ccc(C(F)(F)F)cc3)CC2)c2ccccc2n1`, the anti-target count in experiment [1] was 1. Moreover, in the experiment on MW 30 kDa, the inhibition is 0% (inactive).
For `Cc1cc(N2CCN(C(=O)n3ncc(-c4ccc([N+](=O)[O-])cc4)n3)CC2)c2ccccc2n1` the same measures were 9 and 91% (inactive).
In the case of `O=C(Oc1noc2cc(Cl)ccc12)N1CCOCC1`, in experiment [1], the anti-target count worked out at 3. For the same molecule, the inhibition in the experiment with MW 30 kDa was 97% (inactive).
Take `COc1ccc(-c2cnn(C(=O)N3CCN(c4cc(C)nc5ccccc45)CC3)n2)cc1`: the anti-target count in experiment [1] came out at 8. The inhibition in the experiment with MW 30 kDa is 79% (inactive).
Turning to `O=C(Oc1noc2cc(Cl)ccc12)N1CCCCC1`, in experiment [1], the anti-target count stood at 2. Also, in the experiment with MW 30 kDa, the inhibition was 100% (inactive).
